From the supplement of paper PMC6555819

Test system: PPARg:RXRa 90nM:30nM, anti-RXR (NR concentration 90 nM, RXRa partner concentration 30 nM)
Test: PBM binding z-score (relative to random genomic background probes); higher = stronger binding; sequences stand for … in GC…GCGATTGACAGCGTAGAATGAAGG
Procedure, shortened: (§1)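 Antibodies against each partner of ligand-free nuclear receptor dimers (one per run) detected binding on custom Agilent 4×180K protein-binding microarrays after 1 h incubation. The double-stranded probes had 34-nt variable regions carrying direct-repeat seeds, single-nucleotide variants, half-site ablations and random human genomic background sequences. Binding z-scores, from regression-normalized fluorescence, use the random background probes as reference.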

First: TCAGAGAGGTGAAGGTAACTCAGGTACGCAGTCG
Second: GGTAGTTGGTCAGTAAAAGGTCACACACCGGTCG
The PBM binding z-score of the first is lower: 3.09 for the first, 3.81 for the second.

Going from GTACCAAGGTGAATAGTTCGTTGATGAGTAGGCG to TCTATTAGTTGAATAGGGCAACCGAAACAGCGGA, the PBM binding z-score rises from 0.842 to 2.81.

Going from CAAACTAGGTCACAGAGCTCAAAGTCCGTGCGTA to ATCTCTTGGTAACAAGTTCAGTGAAAGAGAGGAC, the PBM binding z-score falls from 7.26 to 0.28.

Compared with TCAGACAGGTCAAGGTAACTCAGGTACGCAGTCG, TCGAGTAGGTTAGTCGGGGCGTTCAGCCAACATA is lower in PBM binding z-score: 4.13 for the first, 0.186 for the second.

First: TCTGCTAGGTCAGTTGGTCAGCTCACGAGCTGCC
Second: AGAACGAGGGCACGCTGAGTTGATTGCAGAGTAG
The PBM binding z-score of the first is higher: 1.87 for the first, 1.15 for the second.

Going from AGAACGAGGGCACGCTGAGTAGATAGCAGAGTAG to ATATGTAGGTTACATCCGGGTCATTCCGGCTATG, the PBM binding z-score rises from 1.18 to 4.37.

First: AGAACGCGGGCACGCTGAGTTGATAGCAGAGTAG
Second: TCTTGTAGATCAATAGAGGCTAAGAAAGTGCGCT
The PBM binding z-score of the first is lower: -0.727 for the first, 1.84 for the second.

Compared with CCTAGCAGGCCAATCTGGGTCACTGAAGGCTTGA, CCTTACGGGTCACGAGGTTACAGCACGACGAGCG is higher in PBM binding z-score: 1.81 for the first, 5.93 for the second.

Going from TCTTGTAGATCAGCAGGTGAAGAAAGCTGGCCAA to ACTATTAGCTGACTTAGGGCAACCGATACGACGC, the PBM binding z-score falls from 1.8 to 0.0192.

Going from AGAACGAGGGCAATGAGTTGATCGCACGGGTGGC to TTACCAAGGTGAAGGTCGTCGATCCCTCTGTAGA, the PBM binding z-score rises from 0.0795 to 4.28.

Going from CTCGAAAGGTCGGTTGAGGTGAATATACGGATAA to CGTCCAAGGTCAAGGCTAGGTCAGTGAAAGCATT, the PBM binding z-score rises from 1.15 to 4.01.

First: ACTAGCAGGCAAAGGGTCACTCAAGATTAGTCCG
Second: TCTTGTAGAACAAAGGTTAAGAAAGCCGAAGCCT
The PBM binding z-score of the first is lower: 6.43 for the first, 8.74 for the second.

Going from TAACCTAGGTCATGGGCCAGTATACCACGCGAAC to CTACCAAGGTGAACAAGGTCGTTGCTTACTATTC, the PBM binding z-score falls from 4.41 to 0.845.

Compared with TGTGCTAGGTCAGTTGGTCAGCTAACGAGCTGCC, TCTGGTTGGTCACGGAGGTCACACACGACGGGTA is higher in PBM binding z-score: 0.746 for the first, 3.15 for the second.

Going from AGTCAAAGTTCATCTAGGTGACGTAAGATATGCT to GCTCTTAGTTGAAAGGGCAACCGAATGATTCTCG, the PBM binding z-score falls from 5.48 to 1.71.

Going from CGTCCAAGGTCAGGGTCAGTGAAAGAGACTCGAA to TCATATAGCTAAAGGTGAAAGTCGAACGATATGA, the PBM binding z-score rises from 2.98 to 3.31.

First: AGAATGAGGTTACCAAAGATCAGGTAAACGCTTG
Second: GCTGCTAGGTCAACTGATGGTTAGCTAAAGCTCG
The PBM binding z-score of the first is lower: 1.9 for the first, 1.99 for the second.

First: TCGAGTAGGTTACTCGGGGCATTCAGCCAACATA
Second: AGAAGGAGGGCACGCTGAGTTGATAGCAGAGTAG
The PBM binding z-score of the first is lower: 0.94 for the first, 1.01 for the second.

Going from GCATATAGGTAATACATGGTGAAAGTCCGATTGT to GCTATTAGTTGAAAAGGCAACCGAATGATTCTCG, the PBM binding z-score rises from 0.476 to 0.651.

Compared with CAAACTAGGTCAAGGTCAACGTCGGTTTGTGCCA, GCTTGTAAATCAAGGTTAAGAAAGACTAAGCTAA is lower in PBM binding z-score: 8.58 for the first, 0.622 for the second.

Test system: PPARg:RXRa DBDmut IVT, anti-RXR (DBD mutation: RXRa K156A/R161A, NR concentration 270 nM, RXRa partner concentration 90 nM)
Test: as above
Procedure, shortened: as §1

Compared with TCAGAGAGGTGAAGGTAACTCAGGTACGCAGTCG, GGTAGTTGGTCAGTAAAAGGTCACACACCGGTCG is lower in PBM binding z-score: 3.17 for the first, 0.823 for the second.

Compared with GTACCAAGGTGAATAGTTCGTTGATGAGTAGGCG, TCTATTAGTTGAATAGGGCAACCGAAACAGCGGA is higher in PBM binding z-score: 1.57 for the first, 2.01 for the second.

Going from CAAACTAGGTCACAGAGCTCAAAGTCCGTGCGTA to ATCTCTTGGTAACAAGTTCAGTGAAAGAGAGGAC, the PBM binding z-score falls from 8.61 to -0.454.

Going from TCAGACAGGTCAAGGTAACTCAGGTACGCAGTCG to TCGAGTAGGTTAGTCGGGGCGTTCAGCCAACATA, the PBM binding z-score falls from 2.85 to 1.73.

Going from TCTGCTAGGTCAGTTGGTCAGCTCACGAGCTGCC to AGAACGAGGGCACGCTGAGTTGATTGCAGAGTAG, the PBM binding z-score rises from 3.21 to 4.08.

Compared with AGAACGAGGGCACGCTGAGTAGATAGCAGAGTAG, ATATGTAGGTTACATCCGGGTCATTCCGGCTATG is higher in PBM binding z-score: 4.04 for the first, 7.45 for the second.

Compared with AGAACGCGGGCACGCTGAGTTGATAGCAGAGTAG, TCTTGTAGATCAATAGAGGCTAAGAAAGTGCGCT is higher in PBM binding z-score: 0.0817 for the first, 1.51 for the second.

First: CCTAGCAGGCCAATCTGGGTCACTGAAGGCTTGA
Second: CCTTACGGGTCACGAGGTTACAGCACGACGAGCG
The PBM binding z-score of the first is lower: 4.44 for the first, 4.58 for the second.

Compared with TCTTGTAGATCAGCAGGTGAAGAAAGCTGGCCAA, ACTATTAGCTGACTTAGGGCAACCGATACGACGC is lower in PBM binding z-score: 1.32 for the first, 0.43 for the second.

Going from AGAACGAGGGCAATGAGTTGATCGCACGGGTGGC to TTACCAAGGTGAAGGTCGTCGATCCCTCTGTAGA, the PBM binding z-score falls from 2.79 to 1.94.

Going from CTCGAAAGGTCGGTTGAGGTGAATATACGGATAA to CGTCCAAGGTCAAGGCTAGGTCAGTGAAAGCATT, the PBM binding z-score rises from -0.113 to 3.68.

Compared with ACTAGCAGGCAAAGGGTCACTCAAGATTAGTCCG, TCTTGTAGAACAAAGGTTAAGAAAGCCGAAGCCT is higher in PBM binding z-score: 0.313 for the first, 2.26 for the second.

Compared with TAACCTAGGTCATGGGCCAGTATACCACGCGAAC, CTACCAAGGTGAACAAGGTCGTTGCTTACTATTC is lower in PBM binding z-score: 4.06 for the first, 2.88 for the second.

Compared with TGTGCTAGGTCAGTTGGTCAGCTAACGAGCTGCC, TCTGGTTGGTCACGGAGGTCACACACGACGGGTA is higher in PBM binding z-score: 1.29 for the first, 1.74 for the second.

Going from AGTCAAAGTTCATCTAGGTGACGTAAGATATGCT to GCTCTTAGTTGAAAGGGCAACCGAATGATTCTCG, the PBM binding z-score falls from 1.67 to 0.37.

First: CGTCCAAGGTCAGGGTCAGTGAAAGAGACTCGAA
Second: TCATATAGCTAAAGGTGAAAGTCGAACGATATGA
The PBM binding z-score of the first is higher: 2.17 for the first, 1.54 for the second.

Compared with AGAATGAGGTTACCAAAGATCAGGTAAACGCTTG, GCTGCTAGGTCAACTGATGGTTAGCTAAAGCTCG is higher in PBM binding z-score: 3.32 for the first, 5.04 for the second.

Compared with TCGAGTAGGTTACTCGGGGCATTCAGCCAACATA, AGAAGGAGGGCACGCTGAGTTGATAGCAGAGTAG is higher in PBM binding z-score: 3.23 for the first, 4.39 for the second.

Going from GCATATAGGTAATACATGGTGAAAGTCCGATTGT to GCTATTAGTTGAAAAGGCAACCGAATGATTCTCG, the PBM binding z-score falls from 3.87 to -0.116.

Going from CAAACTAGGTCAAGGTCAACGTCGGTTTGTGCCA to GCTTGTAAATCAAGGTTAAGAAAGACTAAGCTAA, the PBM binding z-score falls from 8.4 to 0.268.
